Consider 62 molecules from PubChem BioAssay AID588855 (National Center for Advancing Translational Sciences (NCATS), 2011).

In all, about 410,000 compounds went through this assay and about 5,000 (1.2%) were called active. Another 13% or so got no clear call; they are omitted. Many of the other results were omitted from the sample, so actives are more common in it than they were. A number with no mark means an inactive call. The call rests on the fitted dose curve; in most records, active means well fitted inhibition curve with a large enough effect; inconclusive means small, poorly fitted or top-dose-only effect; inactive means no such curve, though single readings can be large or run the other way.
On the % scale 0 is the no-effect control and ±100 the full control effect; potency means the concentration at half of the fitted maximal effect.

The nature of this experiment: qHTS for Inhibitors of TGF-b. Further: nearly all actives have a fitted effect of over 65% in size. The note with it: HepG2 CAGA-GFP TGF-b/SMAD3 reporter, GFP fluorescence, 18 h, TGF-beta stimulated, 500 pg/mL final; series mostly up to 46.1 µM; activity, negative = inhibition: at the top concentration. The procedure, abridged:
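HEPG2 CAGA-GFP reporter cells (1000/well, DMEM with 1% FBS) received compounds, then recombinant TGF-beta at 500 pg/mL final for 18 hours at 37 degrees C. Per-cell GFP summed per well was normalised to unstimulated and stimulated DMSO controls before curve fitting.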
Consider `O=C(NCc1ccc(F)cc1)c1ccc2nc(N3CCCCC3)sc2c1`, for which the “activity, negative = inhibition” value is -18.5%.

For the molecule `O=C(CCC(=O)c1ccccc1)NCc1cccc(C(F)(F)F)c1`, the “activity, negative = inhibition” value is -3.04%.

`O=C(Nc1ccc2nc(SCCOc3ccccc3Cl)sc2c1)c1ccco1`: the “activity, negative = inhibition” value was -17.7%.

As for `CC1CCc2c(nc3ncnn3c2Nc2ccc(OC(F)(F)F)cc2)C1` (configuration not stated), the Potency was 15.8 µM (active).

`O=S(=O)([N-]c1nc2ccccc2nc1-[n+]1ccc(Cc2ccccc2)cc1)c1ccc(Br)s1`: the Potency is 2.82 µM (active).

In the case of `Cc1ccc(S(=O)(=O)CCC(=O)OCC(=O)N(C)Cc2ccccc2)cc1`, the “activity, negative = inhibition” value is -19%.

Regarding `Cc1noc(C)c1NC(=O)Nc1ccc2c(c1)C(=O)N([C@H](C)CO)C[C@H](C)[C@@H](CN(C)C(=O)Nc1ccccc1)O2`, the “activity, negative = inhibition” value is -2.4%.

Take `c1ccc(CNCc2ccc(CNCc3ccccc3)cc2)cc1`: the “activity, negative = inhibition” value is 3.53%.

With `O=C1NC(Nc2nc3ccccc3s2)(C(F)(F)F)C(=O)N1C1CCCCC1` (configuration not stated), the Potency was 7.94 µM (active).

With `Cc1cn(C)c(CC(=O)NCc2ccc(Cl)cc2)c1C(=O)O`, the “activity, negative = inhibition” value was 10.5%.

With `Fc1ccc2[nH]c3c(N4CCN(Cc5ccc6c(c5)OCO6)CC4)ncnc3c2c1`, the Potency is 17.8 µM (active).

`CC1(C(=O)Nc2cccc3c2CCCC3)CCN1C(=O)CCc1ccc(Cl)cc1Cl` (configuration not stated): the Potency is 12.6 µM (active).

As to `Cc1ccc(NC(=O)C(=O)NCC(c2cccnc2)N2CCOCC2)cc1` (configuration not stated), the “activity, negative = inhibition” value is -20.2%.

Regarding `CC(C)N(C(=O)[C@H]1C[C@H](CC(=O)NC(C)(C)C)C(=O)N2CCc3c([nH]c4ccc(Cl)cc34)[C@]12C)C(C)C`, the Potency was 11.2 µM (active).

For `Cc1ccc(C(=O)Nc2ccc(OCc3cc(=O)n4c(C)csc4n3)cc2)cc1`, the “activity, negative = inhibition” value was -8.38%.

On to `C/C(=N\Nc1ccc(Cl)nn1)c1ccccc1O`, for which the Potency was 1.26 µM (active).

On to `CN1CCN(c2ccc([N+](=O)[O-])c(Sc3nc4ccccc4[nH]3)c2)CC1`, for which the “activity, negative = inhibition” value is 4.28%.

Consider `CCOC(=O)c1cnc2c(C)cc(C)cc2c1Nc1ccc(N2CCOCC2)cc1`, for which the “activity, negative = inhibition” value was -6.96%.

Regarding `O=C(CCS(=O)(=O)c1ccccc1)Nc1nc2c(s1)CCCC2`, the “activity, negative = inhibition” value was -22.5%.

On to `CCn1c2ccccc2c2cc(NC(=O)COc3ccc(C)cc3C)ccc21`, for which the “activity, negative = inhibition” value is -20.9%.

Turning to `CC[C@@H](C)[C@@H]1CN([C@@H](C)CN2CCC[C@H]2CN2C(N)=NC[C@H]2C(C)C)C(=N)N1CCc1ccc(Cl)c(Cl)c1`, the “activity, negative = inhibition” value is 7.15%.

In the case of `O=C(CC(NCc1cccnc1)C(=O)O)Nc1ccc(O)cc1` (configuration not stated), the “activity, negative = inhibition” value was 3.04%.

As to `CC(C)OCC(O)CN1CCN(C(c2ccccc2)c2ccccc2)CC1` (configuration not stated), the “activity, negative = inhibition” value was 3.7%.

In the case of `CCOc1n[nH]c(-c2ccccc2)n1`, the “activity, negative = inhibition” value was -5.85%.

On to `Cc1nnc(C)n1-c1ccc(C(=O)Nc2cccc(Br)c2)cc1`, for which the “activity, negative = inhibition” value was 7.69%.

For the molecule `CCOC(=O)C1=C(N)N(c2ccc(C)cc2)C2=C(C(=O)CCC2)C1c1cccs1` (configuration not stated), the Potency is 11.2 µM (active).

For the molecule `CNCCCOc1cc2nc(N3CCCN(C)CC3)nc(NC3CCN(C)CC3)c2cc1OC`, the “activity, negative = inhibition” value is 22%.

For `COc1ccccc1CNC(=O)C(=O)NCC(c1cccs1)S(=O)(=O)c1cccs1` (configuration not stated), the “activity, negative = inhibition” value is 2.99%.

For the molecule `O=C(CCl)N(Cc1cccc([N+](=O)[O-])c1)c1cccc(Cl)c1`, the Potency was 11.2 µM (active).

As to `CCN(C(=O)Cn1cnc2sc(C)c(S(=O)(=O)N3CCN(c4ncccn4)CC3)c2c1=O)c1ccccc1F`, the “activity, negative = inhibition” value was -10.9%.

`COc1ccc(CCNC(=O)c2cn(C)c3ccc(S(=O)(=O)N(C)C4CCCCC4)cc3c2=O)cc1OC`: the “activity, negative = inhibition” value was 16%.

For the molecule `Nc1ncnc2nnsc12`, the “activity, negative = inhibition” value was 9.53%.

With `Fc1ccc(Nc2nc(SCc3ccccc3Cl)nc3ccccc23)cc1`, the Potency is 17.8 µM (active).

On to `COc1cccc(N2CC(NC(=O)/C=C\c3ccccc3)CC2=O)c1` (configuration not stated), for which the “activity, negative = inhibition” value was -8.37%.

As for `CCOC(=O)c1[nH]c2ccccc2c1N=C(C)N(CC)CC`, the “activity, negative = inhibition” value is -13.3%.

On to `Cc1ccc(C)c(Cn2c(CCCNC(=O)C3CCCCC3)nc3ccccc32)c1`, for which the “activity, negative = inhibition” value was -5.37%.

With `Cc1c(Cl)cccc1NC(=O)C1CCCN(c2ncnc3onc(C)c23)C1` (configuration not stated), the “activity, negative = inhibition” value is -13.3%.

For `COc1ccccc1C(=O)Nc1ccc(Nc2ccccc2)cc1`, the “activity, negative = inhibition” value is 0%.

For `CCOc1ccc(NC(=S)N2CCCCCC2)cc1`, the “activity, negative = inhibition” value is 14.3%.

Take `COc1ccc(C2NC(=O)N(C)C3=C2C(=O)N(c2ccc(C(=O)O)cc2)C3)cc1` (configuration not stated): the “activity, negative = inhibition” value is -4.1%.

As to `O=C(NCCc1ccccc1)C(=O)NCC(c1ccco1)S(=O)(=O)c1ccccc1` (configuration not stated), the “activity, negative = inhibition” value is 5.98%.

Take `Cc1oc(C)c2c(=O)cc(-c3ccc4c(c3)OCO4)cc(OC(=O)c3ccc(Cl)cc3)c12`: the “activity, negative = inhibition” value is 59.8%.

For `Cc1[nH]c2ccccc2c1C(=O)C(=O)N(C)c1ccccc1`, the “activity, negative = inhibition” value is -12%.

As to `Cc1ccc(CN2CCC(CNC(=O)c3cnn(-c4ccc(C)cc4)c3C3CCN(C(=O)OC(C)(C)C)CC3)CC2)cc1`, the “activity, negative = inhibition” value was -19.3%.

As for `CCOC(=O)C1CCN(c2nc3c(S(=O)(=O)c4ccc(CC)cc4)nnn3c3ccc(Cl)cc23)CC1`, the “activity, negative = inhibition” value is 0.965%.

Take `CN(CC(=O)Nc1cccc(C(F)(F)F)c1)S(=O)(=O)c1cccs1`: the “activity, negative = inhibition” value is -21.3%.

For the molecule `COc1ccc(-c2onc(C)c2-c2ccc3c(c2)OCCO3)c(O)c1`, the Potency was 15.8 µM (active).

For the molecule `COc1ccc(CCNC(=O)CN(c2ccccc2)S(C)(=O)=O)cc1OC`, the “activity, negative = inhibition” value is -11.8%.

On to `COc1ccc(Br)cc1C1CC(=O)Nc2c1c(C)nn2-c1nc(C)cc(C)n1` (configuration not stated), for which the “activity, negative = inhibition” value is -3.57%.

For `COc1ccc(Cl)cc1S(=O)(=O)N1CCC(c2ccncc2)CC1`, the “activity, negative = inhibition” value is -14.5%.

On to `COc1ccc(SCc2cc(=O)c3ccc(C)c(C)c3[nH]2)cc1`, for which the “activity, negative = inhibition” value was 22.7%.

Consider `Cc1ccc2cccc([N+](=O)[O-])c2n1`, for which the “activity, negative = inhibition” value was -20.7%.

Consider `Cc1ccc(S(=O)(=O)/N=C(\N)c2ccc(F)cc2)cc1`, for which the “activity, negative = inhibition” value is 13.6%.

For `Cc1ccc2sc(N(CCN(C)C)C(=O)/C=C/c3cccs3)nc2c1C`, the “activity, negative = inhibition” value was -2.22%.

Consider `COc1ccc(NC(=O)CCNS(=O)(=O)c2ccc3c(c2)CCCC(=O)N3)cc1Cl`, for which the “activity, negative = inhibition” value is 2.37%.

With `CCn1cc2nc(SCc3ccccc3Cl)n(CCc3ccccc3)c(=O)c2n1`, the “activity, negative = inhibition” value was -0.372%.

For `CN(C)C(CNC(=O)c1cc2ccccc2o1)c1ccccc1` (configuration not stated), the “activity, negative = inhibition” value is -11.8%.

As for `COc1ccc2c(C(=O)c3ccc(C)cc3)n(CCC(N)=O)[n+]([O-])c2c1`, the “activity, negative = inhibition” value was -22.6%.

With `COc1ccc(C(C)(NC(C)=O)c2nc(-c3ccc(S(C)(=O)=O)cc3)cs2)cc1` (configuration not stated), the “activity, negative = inhibition” value was 3.41%.

Regarding `O=C(Nc1cccc2cccnc12)C(F)(F)F`, the “activity, negative = inhibition” value is -0.477%.

Turning to `Fc1cccc(Cc2c(-c3cccc(Cl)c3)nc3ccc(Br)cn23)c1`, the Potency is 14.1 µM (active).

`CC1(C)CC(=O)C=C(NCCCNC2CCCCC2)C1`: the “activity, negative = inhibition” value was -17.7%.
